# Results filed as inconclusive are left out. Entries that show only a call come without a potency. The source made the active and inactive calls. Calls come from the whole dose curve; as a rule, active = well fitted curve in the direction sought with a large enough effect; inconclusive = small, poorly fitted or top-dose-only effect, or another doubt; inactive = no such curve, though single readings can be large; an effect the other way counts as inactive or inconclusive.
# Columns and labels:
# [1] = qHTS assay for measurement of the activity of small molecule inhibitors on Zika virus induced Caspase-3 activity in human iPSC derived neural progenitor cells (hNPCs) (AID 1224857); note: nearly all actives have a fitted effect of over 65% in size
# In short: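 hNPCs seeded 350 cells/well, cultured 16–20 h; compounds added 1 h before ZIKV (2 FFU/cell), 37 C 6 h. Caspase-Glo 3/7 luminescence after 30 min RT; % inhibition from induction scaled to uninfected (0%) and infected (100%) wells.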
# [2] = qHTS assay for measurement of the activity of small molecule inhibitors on Zika virus induced Caspase-3 activity in human astrocytoma cells (AID 1224859)
# In short: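 Luminescence read-out (Caspase-Glo 3/7, 30 min RT) of caspase activity in SNB-19 cells infected 6 h with ZIKV, 2 FFU/cell, after 1 h compound pretreatment; % inhibition from induction normalised to uninfected (0%) and infected (100%) wells.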
# [3] = qHTS Screen of the MIPE 4.0 Collection Against Ewings Sarcoma (RDES) (AID 1259252); note: nearly all actives have a fitted effect of over 35% in size; note: potency is the fitted concentration of half-maximal effect
# In short: (§1)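 Dose series incubated 48 h with cells in RPMI plus 5% FBS, glutamine and penicillin/streptomycin; cell viability then quantified via CellTiter-Glo.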
# [4] = qHTS Screen of the MIPE 4.0 Collection Against Ewings Sarcoma (TC71) (AID 1259253); note: nearly all actives have a fitted effect of over 40% in size; note: potency is the fitted concentration of half-maximal effect
# In short: as §1
# [5] = qHTS Screen of the MIPE 4.0 Collection Against Ewings Sarcoma (EW8) (AID 1259255); note: nearly all actives have a fitted effect of over 35% in size; note: potency is the fitted concentration of half-maximal effect
# In short: as §1
# [6] = qHTS Screen of the MIPE 4.0 Collection Against Ewings Sarcoma (TC32) (AID 1259256); note: nearly all actives have a fitted effect of over 45% in size; note: potency is the fitted concentration of half-maximal effect
# In short: as §1
# [7] = qHTS assay to identify small molecule inhibitors of chordoma cells - UCH-1 (AID 1259355); note: nearly all actives have a fitted effect of over 55% in size; note: potency is the fitted concentration of half-maximal effect; series mostly up to about 46 µM
# In short: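 Cells (800/well) were seeded and left overnight at 37 C, 5% CO2, then treated with drugs at 15 concentrations plus a combination mix of auranofin, camptothecin, doxorubicin, rubitecan and topotecan. Viability after 48hr was read by CellTiter-Glo luminescence.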
# [8] = qHTS assay to identify small molecule inhibitors of chordoma cells - UCH-2 (AID 1259356); note: series mostly up to about 46 µM
SMILES,Potency [1],Potency [2],Potency [3],Potency [4],Potency [5],Potency [6],Potency [7],Potency [8]
COC(=O)Nc1nc2ccc(C(=O)c3ccccc3)cc2[nH]1,inactive,inactive,0.662 µM (active),1.48 µM (active),0.526 µM (active),0.418 µM (active),inactive,inactive
C[C@@H]1C[C@H]2[C@@H]3CCC4=CC(=O)C=C[C@]4(C)[C@@]3(Cl)[C@@H](O)C[C@]2(C)[C@@]1(OC(=O)c1ccco1)C(=O)CCl,inactive,inactive,3.72 µM (active),4.69 µM (active),11.8 µM (active),11.8 µM (active),inactive,inactive
NNC(=O)c1ccncc1,inactive,inactive,inactive,inactive,inactive,inactive,,
NC(=O)c1cccc(N)c1,inactive,inactive,inactive,inactive,inactive,inactive,,
CC(C)OC(=O)OCOP(=O)(CO[C@H](C)Cn1cnc2c(N)ncnc21)OCOC(=O)OC(C)C,inactive,inactive,inactive,18.7 µM (active),23.5 µM (active),,,
OCc1ccc(-c2nn(Cc3ccccc3)c3ccccc23)o1,inactive,inactive,2.64 µM (active),14.8 µM (active),1.18 µM (active),,,
COc1cc2nc(N3CCCN(C)CC3)nc(NC3CCN(Cc4ccccc4)CC3)c2cc1OC,inactive,inactive,8.33 µM (active),10.5 µM (active),7.43 µM (active),5.26 µM (active),,
O[C@@H](CNC[C@H](O)[C@H]1CCc2cc(F)ccc2O1)[C@@H]1CCc2cc(F)ccc2O1,inactive,inactive,23.5 µM (active),20.9 µM (active),20.9 µM (active),23.5 µM (active),,
COC(=O)Nc1nc2ccc(S(=O)c3ccccc3)cc2[nH]1 (stereo not drawn),inactive,inactive,11.8 µM (active),18.7 µM (active),13.2 µM (active),11.8 µM (active),,
C1CCC(C(CC2CCCCN2)C2CCCCC2)CC1 (stereo not drawn),inactive,inactive,23.5 µM (active),13.2 µM (active),13.2 µM (active),16.6 µM (active),31.6 µM (active),
N[C@@H](C(=O)N[C@@H]1C(=O)N2C(C(=O)O)=C(Cl)CS[C@H]12)c1ccccc1,inactive,inactive,inactive,inactive,inactive,inactive,inactive,inactive
CC1=NN(c2ccccc2)C(=O)C1,inactive,inactive,inactive,inactive,inactive,inactive,inactive,inactive
COc1ccccc1OCC(O)COC(N)=O (stereo not drawn),inactive,inactive,inactive,inactive,inactive,inactive,inactive,inactive
COc1nc(N)nc2c1ncn2[C@@H]1O[C@H](CO)[C@@H](O)[C@@H]1O,inactive,inactive,20.9 µM (active),inactive,inactive,inactive,inactive,inactive
CCC(C)(C)c1ccc(CC(C)CN2C[C@@H](C)O[C@@H](C)C2)cc1 (stereo partly drawn),inactive,inactive,inactive,inactive,inactive,inactive,inactive,inactive
O=C(O)CCn1c2c(c3ccccc31)C[C@H](NS(=O)(=O)c1ccc(F)cc1)CC2,inactive,inactive,inactive,inactive,inactive,inactive,,
COc1cnc(NS(=O)(=O)c2ccc(N)cc2)nc1,inactive,inactive,inactive,inactive,inactive,inactive,inactive,inactive
CCN1CCCC1CNC(=O)c1cc(S(N)(=O)=O)ccc1OC (stereo not drawn),inactive,inactive,inactive,16.6 µM (active),inactive,,,
O=C(O)CSCC(=O)NC1CCSC1=O (stereo not drawn),inactive,inactive,inactive,inactive,inactive,inactive,,
O=C(O)c1cc(=O)[nH]c(=O)[nH]1,inactive,inactive,inactive,inactive,inactive,inactive,inactive,inactive
Clc1ccccc1CN1CCc2sccc2C1,inactive,inactive,inactive,inactive,inactive,inactive,,
O=C(O)c1ccc(-n2nc(-c3ccccc3O)nc2-c2ccccc2O)cc1,inactive,inactive,20.9 µM (active),14.8 µM (active),,,,
CN1CCCC(n2nc(Cc3ccc(Cl)cc3)c3ccccc3c2=O)CC1 (stereo not drawn),inactive,inactive,1.05 µM (active),2.64 µM (active),8.33 µM (active),3.72 µM (active),inactive,inactive
Nc1nc(F)nc2c1ncn2[C@@H]1O[C@H](CO)[C@@H](O)[C@@H]1O,inactive,inactive,0.59 µM (active),0.372 µM (active),0.469 µM (active),1.32 µM (active),inactive,inactive
OC(Cn1cncn1)(Cn1cncn1)c1ccc(F)cc1F,inactive,inactive,inactive,inactive,inactive,inactive,inactive,inactive

SMILES,Potency [1],Potency [2],Potency [3],Potency [4],Potency [5],Potency [6],Potency [7],Potency [8]
O=c1cc(O)c(Cl)c[nH]1,inactive,inactive,inactive,inactive,inactive,inactive,inactive,inactive
CCCCS(=N)(=O)CCC(N)C(=O)O (stereo not drawn),inactive,inactive,14.8 µM (active),inactive,inactive,inactive,,
C[C@]12C=CC(=O)C=C1CC[C@@H]1[C@@H]2C(=O)C[C@@]2(C)[C@H]1CC[C@]2(O)C(=O)CO,inactive,inactive,inactive,inactive,inactive,inactive,inactive,inactive
CCOC(=O)[C@H](CCc1ccccc1)N[C@H]1CS[C@H](c2cccs2)CN(CC(=O)O)C1=O,inactive,inactive,4.18 µM (active),5.9 µM (active),5.9 µM (active),4.18 µM (active),inactive,inactive
NC(=O)c1ccc2[nH]ccc2c1,inactive,inactive,inactive,inactive,inactive,inactive,,
CC1(C)[C@H](C(=O)O)N2C(=O)C[C@H]2S1(=O)=O,inactive,inactive,inactive,inactive,inactive,inactive,,
CCCOc1ccc(C(=O)OCCN(CC)CC)cc1N,inactive,inactive,inactive,inactive,inactive,inactive,,
O=C(O)c1cccnc1,inactive,inactive,inactive,inactive,inactive,inactive,inactive,inactive
COCCCOc1cc(C[C@@H](C[C@H](N)[C@@H](O)C[C@H](C(=O)NCC(C)(C)C(N)=O)C(C)C)C(C)C)ccc1OC,inactive,inactive,inactive,inactive,inactive,inactive,,
Cc1ccc(S(=O)(=O)N[C@@H](Cc2ccccc2)C(=O)CCl)cc1,inactive,inactive,26.4 µM (active),18.7 µM (active),16.6 µM (active),14.8 µM (active),,
CCCc1cc(C(N)=S)ccn1,inactive,inactive,inactive,inactive,inactive,inactive,inactive,inactive
CC(=O)[C@H]1CC[C@H]2[C@@H]3CCC4=CC(=O)CC[C@]4(C)[C@H]3CC[C@]12C,inactive,inactive,3.32 µM (active),3.32 µM (active),9.35 µM (active),3.72 µM (active),,
CN(CCOc1ccc(CC2SC(=O)NC2=O)cc1)c1ccccn1 (stereo not drawn),inactive,inactive,6.62 µM (active),10.5 µM (active),inactive,inactive,inactive,inactive
CC(N)C12CC3CC(CC(C3)C1)C2 (stereo not drawn),inactive,inactive,inactive,inactive,inactive,inactive,inactive,inactive
Cc1cccc(N(C)C(=S)Oc2ccc3ccccc3c2)c1,inactive,inactive,inactive,inactive,inactive,inactive,inactive,inactive
CCn1cc(C(=O)O)c(=O)c2cc(F)c(N3CCNCC3)cc21,inactive,inactive,inactive,inactive,inactive,inactive,inactive,inactive
CCn1cc(C(=O)O)c(=O)c2cc(F)c(N3CCN(C)CC3)cc21,inactive,inactive,inactive,inactive,inactive,inactive,inactive,inactive
CCC(=O)O[C@]1(C(=O)SCF)[C@H](C)C[C@H]2[C@@H]3C[C@H](F)C4=CC(=O)C=C[C@]4(C)[C@@]3(F)[C@@H](O)C[C@@]21C,inactive,inactive,16.6 µM (active),inactive,inactive,inactive,inactive,inactive
CNNCc1ccc(C(=O)NC(C)C)cc1,inactive,inactive,inactive,inactive,inactive,inactive,inactive,inactive
Nc1[nH]c(=O)ncc1F,inactive,inactive,inactive,18.7 µM (active),inactive,13.2 µM (active),inactive,inactive
O=S(=O)(O)CCS,inactive,inactive,inactive,inactive,inactive,inactive,inactive,inactive
CCOC(=O)c1ccc(C#Cc2ccc3c(c2)C(C)(C)CCS3)nc1,inactive,inactive,inactive,inactive,inactive,inactive,inactive,inactive
CN(C)CCc1c[nH]c2ccc(CS(=O)(=O)N3CCCC3)cc12,inactive,inactive,inactive,inactive,inactive,inactive,inactive,inactive
COc1cc(NS(=O)(=O)c2ccc(N)cc2)nc(OC)n1,inactive,inactive,inactive,inactive,inactive,inactive,inactive,inactive
